Test results published in PubChem BioAssay AID493131 (Broad Institute, 2011).
Out of some 340,000 compounds screened, about 3,300 (0.97%) were called active. The sample holds actives, similar compounds and a random draw of the others, so the mix is not that of the screen.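 Rule for the calls: active = mean activation above about 17%, with every replicate also reaching it (limit read from the data, passing the limit was not always enough); inconclusive = only one of the two conditions met; inactive = the rest.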

Each compound was assayed against Protein FosB (Mus musculus) (UniProt P13346) (assay: enhancers of mouse delta FosB DNA binding – biochemical, fluorescence polarization, TAMRA-CDK5 oligo, single point, primary screen (AID 493131;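 note: fluorescence polarization rise as delta FosB binds a TAMRA Cdk5 AP-1 oligo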)). Settings: purified delta FosB, at 25 µM, active compounds read high, percent of positive-control signal above neutral wells.
Sequence of Protein FosB (Mus musculus) (P13346 whole entry, looked up): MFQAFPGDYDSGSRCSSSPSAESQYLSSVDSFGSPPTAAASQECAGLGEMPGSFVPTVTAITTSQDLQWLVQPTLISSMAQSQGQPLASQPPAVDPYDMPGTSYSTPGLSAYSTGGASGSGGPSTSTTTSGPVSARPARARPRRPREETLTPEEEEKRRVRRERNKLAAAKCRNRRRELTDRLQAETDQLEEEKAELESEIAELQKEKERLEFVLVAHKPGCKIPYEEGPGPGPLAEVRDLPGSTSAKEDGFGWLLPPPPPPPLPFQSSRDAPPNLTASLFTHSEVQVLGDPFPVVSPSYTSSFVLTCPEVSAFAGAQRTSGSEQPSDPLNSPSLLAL

activation, inactive:
COc1cccc(CN(C)CC(=O)Nc2sc3c(c2C#N)CCC3)c1 -3.77%
COc1ccc(CCN(Cc2cc3cccc(C)c3[nH]c2=O)C(=O)N2CCCC2)cc1OC -15.7%
CC(C)NS(=O)(=O)c1ccc(OCC(=O)Nc2ccc3c(c2)OCCO3)cc1 -10.5%
Clc1ccc(C2[C@H]3CN(CC4CCCCC4)[C@H](c4ccccc4)C34CC2(c2cccnc2)C4)cn1 (some centres undefined) 2.72%
COc1ccc(/C=N/NC(=O)c2ccncc2)cc1CN1CCCc2ccccc21 -19.4%
COc1ccc(C)cc1NC(=O)CSc1ccc(Cl)cc1 -7.74%
O=C(CSc1nnc(Cn2cnc3ccccc32)o1)c1ccccc1 -10.9%
CC1CCC(N2CC(=O)N(Cc3ccc4c(c3)OCO4)C(c3ccc(F)cc3)C2=O)CC1 (centres undefined) -1.56%
CC(C)(C)NC(=O)c1cccc(NC(=O)Cc2ccc(Br)cc2)c1 -8.13%
CC(=O)N1CC(=O)N(CC(=O)Nc2ccc(Br)cc2)C1=S -0.232%
CC(=O)c1cccc(-c2ccc(CN3C(CC(C)C)C(=O)N(Cc4cn(CC5CCCCC5)nn4)CCS3(=O)=O)cc2)c1 (centres undefined) -19.5%
O=S(=O)(Nc1ccc(OC(F)(F)F)cc1)c1cccc2nonc12 2.63%
COCCNC(=O)c1snc2ccc(Cl)cc12 -8.32%
CCCCN(C(=O)c1ccc(OC(F)(F)F)cc1)c1c(N)n(CCC)c(=O)[nH]c1=O -2.28%
CC(C)CCNC(=O)c1ccc2c(Cl)c3c(nc2c1)CCC3 -19.8%
CC(=O)NC(Cc1ccc(F)c(F)c1)C(=O)NC1CCN(c2nnnn2-c2ccccc2)CC1 (centres undefined) -5.56%
CCn1nc(C)c(NC(=O)/C=C/c2ccc(OC)c(COc3ccc(Br)cc3)c2)c1C 13.3%
COc1ccc(OC)c(C(=O)c2ccc(Cl)cc2)c1 6.81%
COc1c(O)cc2oc(-c3ccc(O)c(O)c3)cc(=O)c2c1O -4.25%
O=C(NCc1cccnc1)C12CC3CC(CC(C3)C1)C2 0.989%
COc1ccccc1C1=Nc2cccc3cccc(c23)N1 -1.27%
Cc1ccc(OCC(=O)NCCCNC(=O)c2cccnc2)cc1C 2.57%
O=C(CCc1ccccc1)Nc1ccc(NC(=O)C2CC2)nc1 4.2%
Cc1c(C#N)c2ncn(CC#N)c(=O)c2n1-c1ccccc1 -7.05%
Cc1ccc(NC(=O)NC(=O)N(C2CCCCC2)S(=O)(=O)c2ccccc2)cc1 -0.8%
CS(=O)(=O)N(CC(=O)N1CCCC1)Cc1ccccc1 -9%
CCn1c(NC(=O)c2ccccc2)c(-c2cccs2)c(=O)c2ccccc21 -4.73%
COc1ccc(NS(=O)(=O)c2ccc(C(=O)Nc3c(C)n(C)n(-c4ccccc4)c3=O)cc2)cc1 1.19%
CCC(CO)Oc1cc(NC(=O)c2cccc(F)c2)c2ncn(C(C)C)c2c1 (centres undefined) 7.98%
CCCCOc1ccc(NC(=O)CSCC(=O)OCC)cc1 -6.39%
Nc1nnc(SCC(=O)OCc2ccc(Cl)c(Cl)c2)s1 -5.37%
CC(Oc1cccc(NC(=O)c2cccs2)c1)C(=O)c1ccccc1 (centres undefined) -3.07%
COc1cc(O)c2c(=O)c3c(O)c(O)ccc3oc2c1OC -1.22%
Cc1onc(-c2ccccc2Cl)c1C(=O)N(Cc1ccc(N(C)C)cc1)C(C)C -12.7%
O=C(COc1ccccc1)Nc1nonc1NC(=O)COc1ccccc1 1.39%
CC(=NC1CCN(Cc2ccccc2)CC1)c1c(O)[nH]c(=O)[nH]c1=O 6.14%
CCOc1ccc(-n2c(SCC(=O)OC)nc3sc4c(c3c2=O)CCN(C)C4)cc1 -0.804%
COc1cc(/C=C/C(=O)Nc2ccc(OC)c(S(=O)(=O)N3CCOCC3)c2)ccc1OCC#N -6.09%
Cc1ccc(NC(=O)/C(=C\c2ccccc2)NC(=O)c2ccco2)cc1 10.9%

activation, active:
O=C(Nc1ccc2ccccc2c1)/C(=C/c1cccc(Br)c1)NC(=O)c1ccco1 23%
Cc1ccc(NC(=O)COc2ccc(/C=C3/NC(=O)NC3=O)cc2)cc1 73.1%
Cc1cccc2c1-c1sc(C(=O)NCCCN3CCc4ccccc4C3)cc1CO2 22.8%
COc1cc2[nH]c(=O)n(Cc3ccc(C(=O)NC4CCN(Cc5ccccc5)CC4)cc3)c(=O)c2cc1OC 40.7%
CC(Sc1nc(-c2ccccc2)cc(C(F)(F)F)n1)C(=O)Nc1ccc2c(c1)OCO2 (centres undefined) 30.4%
Cc1ccc(-c2cc(C(=O)N/N=C/C=C/c3ccccc3)n[nH]2)o1 23.5%
Cc1nc2cc(NC(=O)CSc3nc4c(C)cccc4cc3C#N)ccc2s1 61.2%
CCN1CCN(c2cc3nc(C)n(Cc4ccccc4)c(=O)c3cc2NC(=O)c2ccccc2F)CC1 27.5%
C#CCOCCOCCOCCNc1nc(N2CCN(C(=O)C(Cc3ccc(O)cc3)n3cc(C(N)CC(C)C)nn3)CC2)nc(N2CCN(C(=O)C(Cc3ccc(O)cc3)n3cc(C(N)C(C)CC)nn3)CC2)n1 (centres undefined) 22.4%
COc1ccc(OC)c(CNC(=O)Cn2nc(C)c3c(C)n(-c4ccc(C)cc4)nc3c2=O)c1 113%
